For 23 molecules, Potency and PLD induction results are on record in PubChem BioAssay (Tox21).

Test [1] is described as follows: qHTS assay to identify small molecule antagonists of the estrogen receptor alpha (ER-alpha) signaling pathway using the BG1 cell line in the presence of 0.1 nM 17-beta-estradiol - cell viability counter screen (AID 1259241). Further: nearly all actives have a fitted effect of over 40% in size. Further: potency means the concentration at half of the fitted maximal effect. A digest of the protocol:
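CellTiter-Fluor read (30 min, 37C) on ER-alpha/ERE-luc VM7Luc4E2 cells; 22 hr compound treatment; agonist 0.1 nM E2 final; same-well multiplex.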
(In general: qHTS replaces the single test concentration by a dilution series.)

A short description of test [2]: qHTS assay to identify small molecule antagonists of the androgen receptor (AR) signaling pathway using the MDA cell line in the presence of 0.5 nM R1881 - cell viability counter screen (AID 1259242). Further: nearly all actives have a fitted effect of over 45% in size. Further: potency means the concentration at half of the fitted maximal effect. A digest of the protocol:
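MDA-kb2 cells (human breast carcinoma, stably carrying MMTV-luciferase reporter) were exposed to compounds with 0.5 nM R1881 (final) for 16 hr at 37C, 0% CO2; viability then read as live-cell protease fluorescence (CellTiter-Fluor, 30 min) in the same wells.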

Test [3] concerns the target Androgen receptor (Homo sapiens) (UniProt P10275). Description: qHTS assay to identify small molecule antagonists of the androgen receptor (AR) signaling pathway using the MDA cell line in the presence of 0.5 nM R1881 (AID 1259243). Further: nearly all actives have a fitted effect of over 50% in size. Further: potency means the concentration at half of the fitted maximal effect. A digest of the protocol: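 MDA-kb2 human breast carcinoma cells carrying an MMTV-luciferase reporter (AR- and GR-responsive) were plated, rested 5 hr at 37C, dosed with compounds, then stimulated with 0.5 nM R1881 (final) for 16 hr; luminescence was read after ONE-Glo.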

Test [4] can be described thus: qHTS assay to identify small molecule HDAC inhibitors (AID 1259364). Further: top concentration of the series differs between compounds; nearly all actives have a fitted effect of over 45% in size. A digest of the protocol: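 Wild-type HCT-116 cells were plated overnight, exposed to compounds for 2 h at 37 °C, then given HDAC-Glo class I/II luminogenic reagent for 30 min at room temperature before luminescence was read.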
Test [5] in a line: qHTS assay to identify small molecule HDAC inhibitors - cell viability counter screen (AID 1259365). Further: nearly all actives have a fitted effect of over 50% in size. Further: potency means the concentration at half of the fitted maximal effect. A digest of the protocol:
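To flag cytotoxic hits, 1,500 wild-type HCT-116 cells per well, plated the day before, receive test compounds for 2hr at 37 C before CellTiter-Glo reagent and a luminescence read.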

Test [6] in a line: qHTS assay to identify small molecule agonists of the sonic hedgehog signaling (Shh) pathway - cell viability counter screen (AID 1259366). Further: nearly all actives have a fitted effect of over 50% in size. Further: potency means the concentration at half of the fitted maximal effect. A digest of the protocol: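 Fluorescence from CellTiter-Fluor reports live cells in this counter screen. NIH/3T3-derived Gli1-Luc reporter cells receive test compounds for 24hr at 37C; reagent goes in at 23hr.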
Test [7] is described as follows: qHTS assay to identify small molecule antagonists of the sonic hedgehog signaling (Shh) pathway - cell viability counter screen (AID 1259367). Further: nearly all actives have a fitted effect of over 55% in size. Further: potency means the concentration at half of the fitted maximal effect. A digest of the protocol:
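After a 4 hr settling period, 3T3 Gli1-Luc cells were treated with DMSO-dissolved chemicals and conditioned medium, kept 24 hr at 37C in 5% CO2, and assayed for viability by CellTiter-Fluor fluorescence following 1 hr reagent incubation.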

Test [8] can be described thus: qHTS assay to identify small molecule agonists of the sonic hedgehog signaling (Shh) pathway (AID 1259368; calls by dose curve; further: series mostly up to about 92 µM; nearly all actives have a fitted effect of over 15% in size). A digest of the protocol: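 NIH/3T3-derived 3T3Gli1-Luc cells carrying a stably integrated Gli1 response element–firefly luciferase reporter were plated, left 4 hr at 37 C, then given compounds in DMSO for 24 hr. Luminescence was read 30 min after adding luciferase reagent.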

Test [9] concerns the target Estrogen receptor (Homo sapiens) (UniProt P03372). Description: qHTS assay to identify small molecule antagonists of the estrogen receptor alpha (ER-alpha) signaling pathway using the BG1 cell line in the presence of 0.1 nM 17-beta-estradiol (AID 1259244). Further: nearly all actives have a fitted effect of over 50% in size. Further: potency means the concentration at half of the fitted maximal effect. A digest of the protocol:
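VM7Luc4E2 cells (endogenous full-length ER-alpha, stable 4xERE-luciferase) were grown 5 days in phenol red-free medium with charcoal-stripped FBS, then exposed 22 h at 37C to compounds plus 0.1 nM (final) 17beta-estradiol; ONE-Glo luminescence read-out.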

Test [10] in a line: qHTS assay to identify small molecule phospholipidosis (PLD) inducers (AID 1259344; active means well fitted curve in the direction sought with a large enough effect; an effect the other way counts as inactive or inconclusive). A digest of the protocol:
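HepG2 cells grown on collagen I take up LipidTOX Red while exposed to compound for 24 h; after fixation they are imaged at 20x and pit metrics are extracted.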

Molecules are shown by their SMILES. A number with no mark means an inactive call. Results filed as inconclusive are left out. Calls of active or inactive are those of the source. Unless noted, the call rests on the fitted dose curve; in most records, active means well fitted curve in the direction sought with a large enough effect in the repeat runs; inconclusive means weak or mixed curves; inactive means no such curve, though single readings can be large; an effect the other way counts as inactive or inconclusive.
On the % scale 0 is the no-effect control and ±100 the full control effect.

Androgen receptor (Homo sapiens), sequence (P10275 whole entry, looked up): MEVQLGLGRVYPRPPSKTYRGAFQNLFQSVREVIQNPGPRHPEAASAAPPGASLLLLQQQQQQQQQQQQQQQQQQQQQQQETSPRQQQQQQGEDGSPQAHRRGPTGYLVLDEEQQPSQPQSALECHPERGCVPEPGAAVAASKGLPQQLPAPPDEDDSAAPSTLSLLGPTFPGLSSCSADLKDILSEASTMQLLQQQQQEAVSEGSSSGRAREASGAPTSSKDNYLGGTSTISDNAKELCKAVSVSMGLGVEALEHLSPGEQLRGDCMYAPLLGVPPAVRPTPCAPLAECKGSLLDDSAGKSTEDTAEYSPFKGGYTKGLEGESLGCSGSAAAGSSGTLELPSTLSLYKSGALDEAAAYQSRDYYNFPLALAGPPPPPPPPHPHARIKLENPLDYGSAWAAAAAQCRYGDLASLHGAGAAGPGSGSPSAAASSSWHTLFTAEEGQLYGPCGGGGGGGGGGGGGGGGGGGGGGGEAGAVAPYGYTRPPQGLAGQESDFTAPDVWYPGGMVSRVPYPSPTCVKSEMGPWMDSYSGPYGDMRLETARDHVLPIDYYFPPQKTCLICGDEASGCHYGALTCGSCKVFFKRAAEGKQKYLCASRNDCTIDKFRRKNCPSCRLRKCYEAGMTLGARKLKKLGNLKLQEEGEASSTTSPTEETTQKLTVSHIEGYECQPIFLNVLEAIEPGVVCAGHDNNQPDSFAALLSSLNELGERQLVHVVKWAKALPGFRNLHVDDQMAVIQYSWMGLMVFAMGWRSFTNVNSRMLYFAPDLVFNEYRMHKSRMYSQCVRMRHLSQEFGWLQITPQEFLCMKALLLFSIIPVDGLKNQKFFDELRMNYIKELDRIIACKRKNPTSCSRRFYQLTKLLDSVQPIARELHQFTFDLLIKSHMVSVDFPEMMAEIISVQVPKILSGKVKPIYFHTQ
Estrogen receptor (Homo sapiens), sequence (P03372 whole entry, looked up): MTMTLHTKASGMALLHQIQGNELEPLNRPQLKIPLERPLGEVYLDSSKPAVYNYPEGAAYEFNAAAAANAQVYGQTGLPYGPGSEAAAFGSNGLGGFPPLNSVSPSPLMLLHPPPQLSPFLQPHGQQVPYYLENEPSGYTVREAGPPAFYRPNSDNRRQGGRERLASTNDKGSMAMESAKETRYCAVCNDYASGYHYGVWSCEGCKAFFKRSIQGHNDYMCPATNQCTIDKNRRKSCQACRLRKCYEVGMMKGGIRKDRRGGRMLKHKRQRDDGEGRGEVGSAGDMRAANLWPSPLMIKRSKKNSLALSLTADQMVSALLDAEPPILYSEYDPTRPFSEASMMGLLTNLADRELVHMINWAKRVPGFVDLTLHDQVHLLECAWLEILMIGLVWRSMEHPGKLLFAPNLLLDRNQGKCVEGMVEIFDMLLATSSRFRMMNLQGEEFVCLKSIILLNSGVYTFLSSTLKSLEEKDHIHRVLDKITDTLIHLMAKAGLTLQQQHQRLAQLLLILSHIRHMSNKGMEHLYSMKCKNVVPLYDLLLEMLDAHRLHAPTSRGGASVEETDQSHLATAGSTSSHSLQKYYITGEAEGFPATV

Consider `CCCc1ccc(OCC(=O)N2CCN(C(=O)COc3ccc(CCC)cc3OC)CC2)c(OC)c1`, for which the Potency result in [1], in test [2], in test [4], in test [5], in [6] and in test [7] was “inactive” in each case. Further, the Potency entry in test [8] was “inactive”. In test [3], the Potency is 26.6 µM (active).

For the molecule `O=C(O)[C@H](O)[C@@H](O)[C@H](O[C@@H]1O[C@H](CO)[C@H](O)[C@H](O)[C@H]1O)[C@H](O)CO`, the Potency entry in test [1], in [2], in test [9], in test [10], in test [4] and in test [5] was “inactive” throughout. Also, the Potency entry in test [6], in test [7] and in [8] was “inactive” in each case.

`CN(C)CCN1CCN(c2cccc(Cl)c2)C1=O`: the Potency result in test [1], in test [2], in test [3], in [9], in [5] and in [6] was “inactive” each time. In addition, the Potency result in test [7] and in test [8] was “inactive” in each case.

`CCc1cccc(CC)c1NC(=O)CN(CC(=O)O)CC(=O)O`: the Potency result in [1], in test [2], in test [9], in [10], in test [4] and in test [5] was “inactive” in each case. For the same molecule, the Potency result in test [6], in test [7] and in [8] was “inactive” throughout.

For the molecule `CC(C)=CCNc1ncnc2c1ncn2[C@@H]1O[C@H](CO)[C@@H](O)[C@H]1O`, the Potency entry in test [1], in [2], in test [3], in test [4], in [5] and in [8] was “inactive” in each case.

In the case of `CCCCCCCCCCCCOCCOCCOCCOCCOCCOCCOCCOCCOCCO`, the Potency in test [1] was 13.3 µM (active); in [2] it was 21.1 µM (active); in test [9], 6.68 µM (active). Further, the Potency entry in [10], in test [4], in test [5], in [7] and in [8] was “inactive” throughout.

Consider `ClCCl`, for which the Potency result in test [1], in [2], in test [3], in test [9], in test [4] and in test [5] was “inactive” in each case. For the same molecule, the Potency entry in [6], in [7] and in test [8] was “inactive” in each case.

As for `CCN(CC)c1ccc2c(-c3ccc(S(=O)(=O)O)cc3S(=O)(=O)[O-])c3ccc(=[N+](CC)CC)cc-3oc2c1`, the Potency is 12.6 µM (active) in [1]; 25.1 µM (active) in test [2]; 22.4 µM (active) in test [3]; 12.6 µM (active) in [5]; 9.99 µM (active) in test [6]; 11.2 µM (active) in test [7]. Besides, the Potency result in test [8] is “inactive”.

In the case of `COC(=O)Nc1nc2ccc(C(=O)c3ccccc3)cc2[nH]1`, the Potency entry in test [1], in test [2], in test [3], in test [9], in test [5] and in test [8] was “inactive” each time. Moreover, the Potency in test [7] is 3.35 µM (active).

With `Clc1sc(Cl)c(Cl)c1Cl`, the Potency entry in [1], in test [2], in [3], in [9], in test [5] and in test [6] was “inactive” each time. In addition, the Potency entry in test [7] and in test [8] was “inactive” throughout.

`CCN1C(=O)c2ccccc2C1Nc1ccc(OCCN2CCCCC2)cc1` (stereo not drawn): the Potency entry in [1], in test [2], in test [3], in [9], in [4] and in test [5] was “inactive” each time. In addition, the Potency entry in [6], in [7] and in test [8] was “inactive” in each case. For the same molecule, the PLD induction in [10] was 0.829% [at 7.66 µM].

Turning to `CC(C)(C)NSc1nc2ccccc2s1`, the Potency result in test [1], in test [2], in test [3], in test [9], in test [4] and in test [5] was “inactive” throughout. For the same molecule, the Potency entry in [6], in [7] and in test [8] was “inactive” each time.

As for `CCCCC(CC)CN1CN(CC(CC)CCCC)CC(C)(N)C1` (stereo not drawn), the Potency result in test [1], in test [10], in [4], in test [5], in test [7] and in [8] was “inactive” each time. In addition, the Potency in test [2] and in [3] was 26.6 µM (active) throughout.

On to `CCCCCCCCCCOC(=O)c1ccccc1C(=O)OCCCCCCCC`, for which the Potency result in test [1], in test [2], in test [3], in test [9], in test [4] and in test [5] was “inactive” each time. Also, the Potency result in test [6], in [7] and in [8] was “inactive” in each case.

In the case of `CN(C)Cc1ccccc1O`, the Potency entry in test [1], in test [2], in test [3], in test [9], in [4] and in test [5] was “inactive” throughout. For the same molecule, the Potency result in test [7] and in test [8] was “inactive” each time.

As to `Nc1nc2c(ncn2COCCO)c(=O)[nH]1`, the Potency entry in [1], in test [2], in test [9], in test [10], in [4] and in test [5] was “inactive” each time. The Potency result in test [6], in test [7] and in [8] was “inactive” each time.

Regarding `CC(CO)Oc1ccccc1` (stereo not drawn), the Potency result in [1], in [2], in test [3], in [4], in [5] and in test [7] was “inactive” throughout. For the same molecule, the Potency entry in test [8] is “inactive”.

Consider `Cc1cccc(C(=O)O)c1O`, for which the Potency result in [1], in test [2], in test [9], in [10], in [4] and in [5] was “inactive” in each case. In addition, the Potency result in test [6], in test [7] and in test [8] was “inactive” in each case.

On to `COc1c(C)c2c(c(O)c1C/C=C(\C)CCC(=O)OCCN1CCOCC1)C(=O)OC2`, for which the Potency entry in [1], in [2], in test [3], in test [9], in test [10] and in [4] was “inactive” throughout. The Potency result in test [5], in test [7] and in test [8] was “inactive” in each case.

As to `CCOC(=O)Cn1cccc1-c1nc(-c2ccc(OC)cc2)c(-c2ccc(OC)cc2)s1`, the Potency entry in test [1], in test [2], in [9], in test [10], in [4] and in test [5] was “inactive” throughout. Also, the Potency result in test [6], in test [7] and in test [8] was “inactive” each time.

As to `Nc1ccc(C(=O)O)c(O)c1`, the Potency result in test [1], in [2], in test [3], in [10], in [4] and in test [5] was “inactive” each time. The Potency entry in [6], in test [7] and in test [8] was “inactive” in each case.

`NC(=S)NC(N)=S`: the Potency result in [1], in test [2], in test [3], in test [9], in test [4] and in test [5] was “inactive” in each case. The Potency result in test [6], in test [7] and in test [8] was “inactive” each time.

In the case of `CC(=O)OCC=C(C)C`, the Potency result in test [1], in [2], in test [3], in test [9], in test [4] and in [5] was “inactive” in each case. Moreover, the Potency entry in [6], in test [7] and in test [8] was “inactive” throughout.
